The values below come from PubChem BioAssay AID651558 (National Center for Advancing Translational Sciences (NCATS), 2012).

Hit rate of the full screen: of about 1,200 compounds, about 480 (40%) were called active. About 29% were inconclusive and are not listed. The call rests on the fitted dose curve; in most records, active means well fitted inhibition curve with a large enough effect; inconclusive means small, poorly fitted or top-dose-only effect; inactive means no such curve, though single readings can be large or run the other way. This is one part of the list. Where a call stands in place of a potency, no number is given.
Potency means the concentration at half of the fitted maximal effect.

The experiment can be described thus: qHTS Assay to Find Inhibitors of Chronic Active B-Cell Receptor Signaling: Hit Validation in Primary Screen. Further: nearly all actives have a fitted effect of over 75% in size. Particulars: ABC-DLBCL IkB-luc/CBR ratio luminescence, 4 h; series mostly up to 46.1 µM. In a few lines: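 Concentration series (3 nM to 46 uM) tested on TMD8 cells induced with doxycycline for 4 h. Filter-corrected green (IkBa fusion) over red (unfused) luciferase signal; Data were normalised to 10 uM MG-132 and untreated cell wells.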
A general note: Quantitative high-throughput screening tests each substance at several concentrations.
Take `CCOc1ncccc1C(=O)N1CCN(c2cc(Cl)ccc2C)CC1`: the Potency is 8.2 µM (active).
`CC[C@]1(O)CC2CN(CCc3c([nH]c4ccccc34)[C@@](C(=O)OC)(c3cc4c(cc3OC)N(C=O)[C@H]3[C@@](O)(C(=O)OC)[C@H](OC(C)=O)[C@]5(CC)C=CCN6CC[C@]43[C@@H]65)C2)C1` (some centres not stated): the Potency is 0.0517 µM (active).
`CN1c2ccccc2Sc2cc(N)ccc21`: the Potency result is “inactive”.
Then `CC[C@]12c3[nH]c4cc(CCC(=O)N(C)C)ccc4c3CCN1C(=O)[C@@H](CC(=O)NC/C=C(\C)CCC=C(C)C)C[C@@H]2C(=O)N1CCN(C(=O)c2ccco2)CC1`, with “inactive”.
`COCCOC(=O)c1[nH]c2c(c1C)C(=O)CC(c1ccccc1)C2` (configuration not stated): the Potency entry was “inactive”.
Turning to `CCOc1cc(-c2cc(-c3ccc(NC(C)=O)cc3)nc(N)c2C#N)ccc1O`, the Potency was 20.6 µM (active).
As to `NCCNC(=O)Cc1ccc(NC(=O)Cc2ccc(Nc3ncnc4c3ncn4[C@@H]3O[C@H](CO)[C@@H](O)[C@H]3O)cc2)cc1`, the Potency was 0.461 µM (active).
Consider `CC(C)N1C(=O)/C(=C/c2nc3ccccc3c(=O)n2-c2ccccc2)c2ccccc21`, for which the Potency was 18.4 µM (active).
Then `Cc1ccc2[nH]c(C(=O)NN=C3CCCCC3)c(-c3ccccc3)c2c1`, with “inactive”; and `O=C(CSc1ncccc1C(=O)O)c1ccc2ccccc2c1`, with “inactive”.
With `C[C@@H]1C[C@H]2[C@@H]3C[C@H](F)C4=CC(=O)C=C[C@]4(C)[C@@]3(F)[C@@H](O)C[C@]2(C)[C@@]1(O)C(=O)CO`, the Potency entry is “inactive”.
The value for `COc1ccc(/C=C2\CCc3ccccc3C2=O)cc1O` was 13 µM (active).
The value for `O=C(NC(=S)NC1CCSC1=O)c1ccccc1` (configuration not stated) was “inactive”.
The value for `Cc1ccc(S(=O)(=O)Nc2cccc(-c3ccc4nncn4n3)c2)cc1` was 16.4 µM (active); that for `Nc1ncnc2c1ncn2[C@@H]1O[C@H](CNCc2cccc(C#Cc3ccccc3)c2)[C@@H](O)[C@H]1O` was “inactive”.
As for `COc1cc(OC)c2c(c1)OC(=O)CC2c1cc(OC)c(OC)c(OC)c1` (configuration not stated), the Potency entry was “inactive”.
As to `COC(=O)c1ccc(C)c(NS(=O)(=O)c2ccc(OC)cc2)c1`, the Potency was 1.84 µM (active).
The value for `Cc1c(CCC(=O)N2CCC(C(=O)O)(c3ccccc3)CC2)c(=O)oc2cc3oc4c(c3cc12)CCCC4` was “inactive”.
Then `COc1ccc(/C(C)=N/Nc2nc3ccccc3nc2C)cc1OC`, with “inactive”; and `CCO[C@H]1OC(C(=O)NCc2nc3ccccc3[nH]2)=C[C@@H](C2CC2)[C@@H]1CCCO`, with 18.4 µM (active); and `CCCCN(C(=O)CSc1nc2ccccc2n1CC)C1CCS(=O)(=O)C1` (configuration not stated), with “inactive”.
For `COc1cccc(CSc2nc3ccccc3cc2C=O)c1`, the Potency is 2.59 µM (active).
As to `O=C(Oc1c(CN2CCOCC2)cc(Cl)c2cccnc12)c1ccccc1F`, the Potency entry was “inactive”.
`CC1=Nc2cc(C(=O)NC3CCCCC3)ccc2Sc2ccc(Cl)cc21`: the Potency is 2.31 µM (active).
Then `COc1cc(C(=O)N/N=C(\C)Cc2ccccc2)cc(OC)c1OC`, with “inactive”.
Then `CCOCCCNC(=O)c1ccc2c(c1)N=C(CC)c1cc(Br)ccc1S2`, with 0.259 µM (active).
Consider `COc1ccc(NS(=O)(=O)c2cc(-c3cnc(C4CC4)o3)ccc2C)cc1`, for which the Potency was 23.1 µM (active).
Then `Cn1c(=S)[nH]c2c(c1=O)C(C)(C)Cc1ccccc1-2`, with “inactive”.
As for `Nc1ccc(C(=O)n2c3ccccc3c3ccccc32)cc1`, the Potency is 13 µM (active).
Then `NNC(=O)/C(=C\c1ccco1)NC(=O)c1ccco1`, with “inactive”; and `COc1ccc(C2=Nn3c(nnc3-c3ccccn3)SC2)cc1OC`, with “inactive”.
